# Results filed as inconclusive are left out. Some structures have more than one record in an assay (separate samples or runs), and their calls can disagree. Activity calls are given as the source filed them. How the source made its calls, unless noted: active means hit-call score of the fitted dose curve at least 0.9, where 1 is the maximum; inconclusive means response in the unintended direction; inactive means score below 0.9.
# Columns and labels:
# [1] = system: Sodium/Iodide Symporter (NIS), SLC5A5 (gene 6528); test: CPHEA_Stoker_NIS_Inhibition_RAIU: CPHEA's Radioactive Iodide Uptake (RAIU) Assay for Sodium/Iodide Symporter (NIS) Inhibition, Stoker and Laws Labs (AID 2283841)
# Procedure, shortened: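 Iodide uptake through human NIS is measured in an engineered HEK293T line. Cells take up 125I (329pM final) for 2 hours at room temperature alongside chemicals at 0.001–100uM. Retained radioactivity is counted, and the signal is expressed against DMSO controls.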
# [2] = CPHEA_Stoker_NIS_Cytotoxicity: Cytotoxicity Assessment for CPHEA's Radioactive Iodide Uptake (RAIU) Assay for Sodium/Iodide Symporter (NIS) Inhibition, Stoker and Laws Labs (AID 2283897)
# Procedure, shortened: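 ATP luminescence (Cell Titer Glo) measured viability, with loss of signal normalized to DMSO controls. Cells: hNIS-HEK293T-EPA, seeded 40 hours prior. Dosing: 0.001–100uM, 2 hours, room temperature, uptake buffer pH 7.4.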
# [3] = system: turtle Thyroid Hormone Receptor, alpha (TRa), gene 101949057; test: ATG_trTRa_XSP2: Attagene TRANS-FACTORIAL Multi-Species (XSP1) HepG2 Assay for turtle Thyroid Hormone Receptor, alpha (TRa) (AID 2283834);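 further: hits raise reporter mRNA over the DMSO baseline so AC50 marks activators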
# Procedure, shortened: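 Gain-of-signal reporter transcription measured in transiently transfected HepG2 at 24 h post-dose. Fluorescent RT-PCR products were resolved by capillary electrophoresis and compared with DMSO vehicle.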
# [4] = target: human Thyroid hormone Receptor alpha (TRa), THRA (gene 7067) (UniProt P10827); test: ATG_hTRa_XSP2: Attagene TRANS-FACTORIAL Multi-Species (XSP2) HepG2 Assay for human Thyroid hormone Receptor alpha (TRa) (AID 2283838)
# Method: (§1) ATG_XSP2_multi-species_TRANS is a cell-based, multiplexed assay created by modifying the existing Attagene TRANS-FACTORIAL system to include a panel of nuclear receptors from some or all the following species: human (Homo sapiens), mouse (Mus musculus), frog (Xenopus laevis), zebrafish (Danio rerio), chicken (Gallus gallus), and turtle (Chrysemys picta). The ECOTOX-FACTORIAL format uses HepG2, a human liver cell line, with measurements taken at 24 hours after chemical dosing in a 24-well plate. Xsp2 included 3 nM 6-alpha-fluorotestosterone and 1.5 nM norgestrel to stimulate the androgen receptor.ATG_hTRa_XSP2 is one of 29 assay components measured or calculated from the ATG_XSP2_multi-species_TRANS assay. It is designed to make measurements of mRNA induction, a form of inducible reporter, as detected with fluorescence intensity signals by Reverse transcription polymerase chain reaction (RT-PCR) and Capillary electrophoresis technology.The assay endpoint ATG_hTRa_XSP2 was analyzed in the positive analysis fitting direction relative to DMSO as the negative control and baseline of activity. Using a type of inducible reporter, measures of mRNA for gain-of-signal activity can be used to understand the reporter gene at the transcription factor-level as they relate to the gene TR. Furthermore, this assay endpoint can be referred to as a primary readout, because this assay has produced multiple assay endpoints where this one serves a reporter gene function. To generalize the intended target to other relatable targets, this assay endpoint is annotated to the nuclear receptor intended target family, where the subfamily is non-steroidal.
# (§2) Human liver HepG2 cells are transiently transfected with multiple reporter transcription units (MRTUs) in 6-well plates using FuGene 6 reagent (Roche; 3 ml FuGene/1 mg DNA). The MRTU constructs are regulated by a cis-regulating element (promoter). […] A major difference between the CIS and TRANS system is that in CIS activities of endogenous TFs are measured, whereas the TRANS assay evaluates changes in activities of exogenous, chimeric NR-Gal4 proteins. […] At the end of 24 hour incubation, total RNA was isolated using TriZol reagent (Invitrogen). The isolated RNA is then reverse-transcribed using oligo(dT) primer and Mo-MLV reverse transcriptase (Invitrogen) with DNAse I (Ambion) treatment for 30 min. The one-tenth of the produced cDNA was amplified by PCR using Taq DNA polymerase (Invitrogen) and two reporter sequence-specific primers. The PCR products were fluorescently labeled by primer extension with 6-arboxyfluorescein (6-FAM) 5'-labeled reporter sequence-specific primer (2 min at 95 C, 20 s at 68 C and 10 min at 72 C) and these products were digested with 5U of HpaI (New England Biolabs) for 2h at 37 C. The fragments were purified using Qiaquick PCR columns (Qiagen), analyzed on an ABI 3130xL genetic analyzer (Applied Biosystems) with peak positions identified by using a set of X-rhodamine (ROX)-labeled MapMarker1000 molecular weight standards (BioVentures). The raw capillary electrophoresis data was processed using Attagraph software (Attagene).
# [5] = target: frog Thyroid hormone Receptor alpha (TRa), thra-a (gene 397942) (UniProt P15204); test: ATG_frTRa_XSP2: Attagene TRANS-FACTORIAL Multi-Species (XSP2) HepG2 Assay for frog Thyroid hormone Receptor alpha (TRa) (AID 2283839);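 on AC50: AC50 reflects induction of frog TRa-driven reporter mRNA above DMSO baseline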
# Method: as §1, with “receptor.ATG_frTRa_XSP2” for “receptor.ATG_hTRa_XSP2”, “ATG_frTRa_XSP2” for “ATG_hTRa_XSP2”
# as §2
# [6] = target: human Thyroid hormone Receptor beta (TRb), THRB (gene 7068) (UniProt P10828); test: ATG_hTRb_XSP2: Attagene TRANS-FACTORIAL Multi-Species (XSP2) HepG2 Assay for human Thyroid hormone Receptor beta (TRb) (AID 2283840);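 further: actives raise reporter mRNA so potency reflects agonist-like gain of signal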
# Procedure, shortened: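 In this cell-based multiplex, HepG2 liver cells carrying transfected GAL4-UAS reporter constructs are exposed to chemical for 24 hours, then reporter transcripts are measured by RT-PCR with capillary electrophoresis, scored as gain of signal against DMSO.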
# [7] = ATG_M_61_XSP2: Attagene TRANS-FACTORIAL Multi-Species (XSP2) HepG2 Assay for M61 Transcription Factor (Internal Marker) (AID 2283835; active means hit-call score of the fitted dose curve at least 0.9, where 1 is the maximum; inactive means score below 0.9;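 further: reporter mRNA of an internal background marker read by RT-PCR and capillary electrophoresis; active means a rise in signal above the DMSO baseline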)
# Procedure, shortened: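 HepG2 cells transiently transfected with multiple GAL4-UAS reporter units; 3 nM 6-alpha-fluorotestosterone and 1.5 nM norgestrel present to stimulate androgen receptor. After 24 h compound exposure, reporter mRNA measured by RT-PCR and capillary electrophoresis fluorescence, gain-of-signal versus DMSO baseline.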
# [8] = target: zebrafish Thyroid Hormone Receptor beta (TRb), thrb (gene 30607) (UniProt Q9PVE4); test: ATG_zfTRb_XSP2: Attagene TRANS-FACTORIAL Multi-Species (XSP1) HepG2 Assay for zebrafish Thyroid Hormone Receptor beta (TRb) (AID 2283836)
# Procedure, shortened: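 Human liver HepG2, transient MRTU transfection (NR-Gal4 chimeras, GAL4-UAS reporters); 24 h compound exposure; total RNA → oligo(dT) RT → PCR → 6-FAM label → HpaI cut → CE fluorescence. DMSO = negative control/baseline.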
# [9] = CEETOX_H295R_11DCORT_noMTC: CeeTox H295R High-throughput Steroidogenesis Assay for 11-Deoxycortisol (11DCORT), maximum tolerated concentration (MTC) filtered results only (AID 2283911; active means hit-call score of the fitted dose curve at least 0.9, where 1 is the maximum; inactive means score below 0.9); conditions: actives raise or lower the signal
# Procedure, shortened: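 Readout is 11-deoxycortisol in culture medium by reverse-phase HPLC with MS/MS, after 48 h chemical treatment of forskolin-primed H295R cells. Values are relative to DMSO and unfiltered for cytotoxicity.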
# [10] = ATG_XTT_Cytotoxicity_XSP2: Cytotoxicity Assessment in the Attagene TRANS-FACTORIAL Multi-Species (XSP2) HepG2 Assay (AID 2283837)
# Procedure, shortened: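 HepG2 cells, transiently transfected with multiple reporter constructs, exposed to chemical for 24 h. Cell number assessed with XTT fluorescence read-out; loss of signal fitted relative to DMSO.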
# Sequence of human Thyroid hormone Receptor beta (TRb), THRB (gene 7068) (P10828 whole entry, looked up, the tested form may be a part): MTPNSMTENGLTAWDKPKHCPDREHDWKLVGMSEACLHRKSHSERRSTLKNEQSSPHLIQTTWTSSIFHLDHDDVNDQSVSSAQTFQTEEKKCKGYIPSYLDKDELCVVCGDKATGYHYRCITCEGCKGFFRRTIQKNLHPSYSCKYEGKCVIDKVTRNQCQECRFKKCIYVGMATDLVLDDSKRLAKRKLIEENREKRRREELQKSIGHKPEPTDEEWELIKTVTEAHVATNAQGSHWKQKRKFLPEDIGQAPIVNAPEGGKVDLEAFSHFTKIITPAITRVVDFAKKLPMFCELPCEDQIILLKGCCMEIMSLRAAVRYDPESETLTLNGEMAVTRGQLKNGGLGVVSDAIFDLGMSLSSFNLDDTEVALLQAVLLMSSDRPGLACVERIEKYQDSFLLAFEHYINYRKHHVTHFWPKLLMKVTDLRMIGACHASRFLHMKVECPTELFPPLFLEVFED
# Sequence of human Thyroid hormone Receptor alpha (TRa), THRA (gene 7067) (P10827 whole entry, looked up): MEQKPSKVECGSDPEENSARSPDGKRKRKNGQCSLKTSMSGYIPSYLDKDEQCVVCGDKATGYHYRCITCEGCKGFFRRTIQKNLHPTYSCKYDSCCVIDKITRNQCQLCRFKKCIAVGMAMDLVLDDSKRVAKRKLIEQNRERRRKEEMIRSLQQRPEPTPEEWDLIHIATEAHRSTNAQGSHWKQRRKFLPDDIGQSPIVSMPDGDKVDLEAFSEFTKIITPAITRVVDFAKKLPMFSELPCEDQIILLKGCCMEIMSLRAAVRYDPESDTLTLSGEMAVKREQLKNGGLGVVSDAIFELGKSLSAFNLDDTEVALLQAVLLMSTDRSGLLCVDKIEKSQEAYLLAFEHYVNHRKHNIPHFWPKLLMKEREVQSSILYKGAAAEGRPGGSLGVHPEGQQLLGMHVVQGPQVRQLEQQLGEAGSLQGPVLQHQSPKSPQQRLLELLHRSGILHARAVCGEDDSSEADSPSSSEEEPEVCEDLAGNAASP
# Sequence of frog Thyroid hormone Receptor alpha (TRa), thra-a (gene 397942) (P15204 whole entry, looked up): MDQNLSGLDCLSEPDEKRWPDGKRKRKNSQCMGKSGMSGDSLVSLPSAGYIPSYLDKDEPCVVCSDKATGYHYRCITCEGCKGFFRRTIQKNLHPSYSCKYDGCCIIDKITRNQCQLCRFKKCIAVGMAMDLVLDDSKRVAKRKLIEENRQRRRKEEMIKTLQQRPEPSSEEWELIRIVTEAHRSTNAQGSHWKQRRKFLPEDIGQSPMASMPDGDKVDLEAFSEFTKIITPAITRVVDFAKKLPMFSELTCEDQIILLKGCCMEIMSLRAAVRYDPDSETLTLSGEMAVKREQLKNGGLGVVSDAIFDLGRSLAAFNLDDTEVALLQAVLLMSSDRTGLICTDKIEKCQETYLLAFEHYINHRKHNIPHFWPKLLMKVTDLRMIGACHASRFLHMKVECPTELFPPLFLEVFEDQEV
# Sequence of zebrafish Thyroid Hormone Receptor beta (TRb), thrb (gene 30607) (Q9PVE4 whole entry, looked up, the tested form may be a part): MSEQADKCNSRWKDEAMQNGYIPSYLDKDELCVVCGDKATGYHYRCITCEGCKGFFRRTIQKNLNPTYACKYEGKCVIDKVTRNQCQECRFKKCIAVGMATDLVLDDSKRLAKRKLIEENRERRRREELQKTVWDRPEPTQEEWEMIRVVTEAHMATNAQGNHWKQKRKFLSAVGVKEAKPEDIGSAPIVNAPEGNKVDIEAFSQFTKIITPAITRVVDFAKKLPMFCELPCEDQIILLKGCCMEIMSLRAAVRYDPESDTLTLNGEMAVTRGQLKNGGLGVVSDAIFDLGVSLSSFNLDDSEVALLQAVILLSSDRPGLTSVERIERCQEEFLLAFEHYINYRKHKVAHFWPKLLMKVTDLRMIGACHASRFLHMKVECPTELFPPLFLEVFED
compound,measurement,setting,value
O=C(NC(=O)c1c(F)cccc1F)Nc1cc(Cl)c(OC(F)(F)C(F)C(F)(F)F)cc1Cl (configuration not stated),outcome,[1],inactive
same,outcome,[2],inactive
CCOc1ccc(N)cc1,outcome,[1],inactive
same,outcome,[2],inactive
COCCl,outcome,[3],inactive
same,outcome,[4],inactive
same,outcome,[5],inactive
same,outcome,[6],inactive
O=[N+]([O-])c1ccccc1O,outcome,[1],inactive
same,outcome,[2],inactive
O=C(O)C1(c2ccc3c(c2)OC[C@H](Cc2ccc(-c4ccccc4)cc2)[C@H]3O)CCCC1,outcome,[1],inactive
same,outcome,[2],inactive
C=CC(Cl)CCl (configuration not stated),outcome,[1],inactive
same,outcome,[2],inactive
[Cl][Sn]([c]1ccccc1)([c]1ccccc1)[c]1ccccc1,outcome,[3],inactive
same,outcome,[7],inactive
same,outcome,[8],inactive
same,outcome,[5],inactive
same,AC50,[6],0.558 µM (active)
O=c1oc2ccccc2c(O)c1C(CC(O)c1ccc(-c2ccc(Br)cc2)cc1)c1ccccc1 (configuration not stated),outcome,[3],inactive
same,outcome,[8],inactive
same,outcome,[6],inactive
CC(C)=CC1C(C(=O)OCc2cccc(Oc3ccccc3)c2)C1(C)C (configuration not stated),outcome,[1],inactive
same,outcome,[2],inactive
Cc1cc(Cl)ccc1N,outcome,[9],inactive
CC(C)N(C(=O)CCl)c1ccccc1,outcome,[1],inactive
same,outcome,[2],inactive
N#CCCC(Br)(C#N)CBr (configuration not stated),outcome,[1],inactive
same,outcome,[2],inactive
CCCCCCCCCCCCc1cccc(S(=O)(=O)O)c1,outcome,[1],inactive
same,outcome,[2],inactive
Oc1cc(Cl)c(Cl)cc1Cl,AC50,[3],21.7 µM (active)
same,outcome,[3],inactive
same,outcome,[8],inactive
same,outcome,[10],inactive
same,AC50,[4],26.3 µM (active)
same,outcome,[4],inactive
same,AC50,[5],100 µM (active)
same,outcome,[5],inactive
same,outcome,[6],inactive
same,outcome,[1],inactive
same,outcome,[2],inactive

# From PubChem BioAssay (EPA / NIEHS)
